Source: PubChem
This is a sample that favours compounds with a hit; in the whole collection about 4.9% have one here.
tim23-1 inh: growth inhibitors of tim23-1 mutant yeast, primary screen, luminescence, uHTS. S. cerevisiae tim23-1 growth, BacTiter-Glo luminescence, 24 h. inhibition, % at 20 µM. 1.3% of 330,000 active. AID 463212, 2010;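 active = growth inhibition of the mutant yeast at or above 50%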;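 also: temperature-sensitive mutant grown at 25 °C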
NALP1 yeast inh: NALP1 inflammasome inhibitors in reconstituted yeast, colorimetric, S. cerevisiae, triplicate retest; 0.61% of 280,000 active; S. cerevisiae NALP1/ASC/caspase-1 growth, X-gal OD620, 72 h; AID 2071, 2009; inhibition, % at 10 µM; in the data active = inhibition mostly above about 24%, no sharp cut-off; inactive = mostly below about 32%
tim10-1 inh: growth inhibitors of tim10-1 mutant yeast, primary screen, luminescence, uHTS | inhibition, % at 20 µM | 2.2% of 330,000 active | S. cerevisiae tim10-1 ts strain growth, BacTiter-Glo, 24 h;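 active = inhibition of at least 40%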;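 also: mutant grown at 25 °C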
SKKanGAS inh: S. pyogenes SKKanGAS growth inhibitors in kanamycin, primary screen, streptokinase expression inhibitor project, SKKanGAS strain, BacTiter-Glo luminescence; 6 h; inhibition, % at 7.5 µM; 1.3% of 300,000 active;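 active = mean replicate score, as percent of positive control median, at least 50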;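 also: strain carries kanamycin resistance gene driven by streptokinase promoter and grows in 40 µg/ml kanamycin; loss of luminescence reflects streptokinase promoter inhibition or plain growth inhibition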
NALP3 yeast inh: NALP3 inflammasome inhibitors in reconstituted yeast, primary screen, luminescence, uHTS; Yeast reconstituted NLRP3/ASC/caspase-1, beta-gal luminescence, 24 h; inhibition, % at 10 µM; 0.39% of 330,000 active; AID 2825, 2010;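 active = inhibition of 50% or more; inactive = inhibition below 50%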
TIM10 inh: growth inhibitors of isogenic TIM10 control yeast, primary screen, counter-screen for tim10-1 yeast inhibitor project, luminescence, uHTS; S. cerevisiae TIM10 strain growth, BacTiter-Glo luminescence, 24 h; inhibition, % at 10 µM; 1.4% of 330,000 active;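 active = inhibition of 40% or more at the single tested concentration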;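 also: wild-type TIM10 isogenic control strain grown at permissive 25 °C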
tim10-1 confirm: growth inhibitors of tim10-1 mutant yeast, confirmation, single concentration, luminescence, S. cerevisiae; 56% of 7,400 active; shares compounds with tim10-1 inh; inhibition, % at 20 µM; S. cerevisiae tim10-1 ts strain growth, BacTiter-Glo, 24 h;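 active = inhibition of yeast growth at or above a set limit in either of two repeat tests at 20 µM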;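 also: tim10-1 mutant grown at permissive 25 °C to find synthetic lethal compounds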
Of the large screens only hits and unclear results are named; the others gave an inactive call (follow-up assays come after a bar, where shown); ! = not confirmed by another sample.

Cc1cc(OCC(=O)OCC(=O)NCc2cccs2)ccc1Cl	none (no result: NALP1 yeast inh, SKKanGAS inh)
Cc1nn(Cc2c(F)c(F)c(F)c(F)c2F)c(C)c1NC(=O)c1ccc(COc2ccccc2Cl)o1	tim10-1 inh 46.4 | tim10-1 confirm 31.6
COc1cccc(-c2cc(C(=O)Nc3cc(OC)c(OC)c(OC)c3)no2)c1	tim10-1 inh 51 (no result: SKKanGAS inh) | tim10-1 confirm 42
O=C(Oc1ccc(C(=S)N2CCOCC2)cc1)c1ccccc1[N+](=O)[O-]	tim10-1 inh 41.6 | tim10-1 confirm 36.6
O=C(Nc1cc(Cl)ccc1N1CCOCC1)c1ccc(Br)o1	none
COc1ccccc1NC(=O)COC(=O)Cn1cnc2c1c(=O)n(C)c(=O)n2C	none (no result: NALP1 yeast inh, SKKanGAS inh)
C=CC[C@@H](CC(=O)NCCO)C(=O)N[C@H](C)COC(=O)[C@@H](CC=C)Cc1ccc(F)cc1	none (no result: NALP1 yeast inh, SKKanGAS inh)
Cc1cc(C(C#N)c2ccccc2F)n2ncnc2n1 (stereo not given)	none
COc1ccc(N2C(=O)C(Cl)=C(N3CCCC(C)C3)C2=O)cc1 (stereo not given)	tim10-1 inh 42 | tim10-1 confirm inactive
COc1cc(OC)c2c3c(c(C4CCCCC4)nc2c1)CCC3	tim10-1 inh 52 (no result: NALP1 yeast inh) | tim10-1 confirm 30
COc1ccc(C(=S)NCS(=O)(=O)c2ccc(C)cc2)cc1	tim10-1 inh 40.4 | tim10-1 confirm inactive
Cn1c(-c2cnn(-c3ccccc3)c2-n2cccc2)n[nH]c1=S	none
Cc1nn(C(C)(C)C)c(C)c1/C=N/OC(=O)Nc1ccc(Cl)cc1	tim10-1 inh 42 (no result: NALP1 yeast inh) | tim10-1 confirm inactive
COc1ccc(OC)c(S(=O)(=O)ON2C(=O)c3ccccc3C2=O)c1	none
COc1ccc(/C=C/C(=O)C2CC2)cc1Cn1nc(C)c([N+](=O)[O-])c1C	tim10-1 inh 47 | tim10-1 confirm 37
CN(C(=S)Oc1ccc(C(=O)Nc2ccccc2)cc1)c1ccccc1	tim10-1 inh 51.4 | tim10-1 confirm inactive
O=C(/C=C/c1ccccc1)c1ccccc1	none
COC(=O)C1=C(C)OC(N)=C(C#N)C1c1cccnc1 (stereo not given)	none
CCOC(=O)c1c(OCC)[nH]c2c1cc(O)c1ccccc12	tim10-1 inh 43 | tim10-1 confirm 41
Cc1ccccc1C(=O)O/N=C(\N)c1ccc([N+](=O)[O-])cc1	tim10-1 inh 53.0 | tim10-1 confirm 61.9
O=C(NC(=S)NCc1ccc2c(c1)OCO2)c1ccccc1	tim10-1 inh 45 | tim10-1 confirm inactive
Cc1cc(C)cc(N=Cc2c(O)c3ccccc3oc2=O)c1	none
CCOc1cc(/C=C2\C(=O)N(c3nc(-c4ccc(Br)cc4)cs3)N=C2c2ccccc2)ccc1O	tim10-1 inh 47, SKKanGAS inh 73 | tim10-1 confirm inactive
COc1cc(C(=O)NNC(=O)c2cccc(Cl)c2)ccc1OCC(=O)N1CCOCC1	none (no result: NALP1 yeast inh, SKKanGAS inh)
Fc1ccc(CN2CCN(c3ncnc4scc(-c5ccccc5)c34)CC2)cc1	none
Cc1cc(N2C(=O)C(O)=C(C(=O)c3cc4ccccc4o3)C2c2ccc([N+](=O)[O-])cc2)no1 (stereo not given)	none
N#Cc1cccnc1N1CCN(C(=O)c2ccc3c(c2)S(=O)(=O)c2ccccc2C3=O)CC1	none (no result: NALP1 yeast inh)
COc1ccc(C(=O)NCC(=O)OCC(=O)NC23CC4CC(CC(C4)C2)C3)cc1	none (no result: NALP1 yeast inh, SKKanGAS inh)
Cc1ccc(NC(=O)CC2CCCC2)c(Br)c1	none
O=C(c1ccc(-c2cccc(Cl)c2Cl)o1)N1CCOCC1	tim10-1 inh 44 | tim10-1 confirm 42
Cc1nnc2c(N3CCN(CCO)CC3)nc3ccccc3n12	none
CC1CCN(S(=O)(=O)c2ccc(NC(=O)c3ccco3)cc2)CC1	none
Cc1ccc(N2C(=O)N(CC(=O)Nc3cc(F)ccc3C)C(=O)C2C)cc1 (stereo not given)	none (no result: NALP1 yeast inh)
CCc1nc2ccc(C(=O)NCc3ccc(C)o3)cc2nc1CC	tim10-1 inh 48.6 | tim10-1 confirm inactive
Cc1ccc(NC(=O)CCCn2c(=S)[nH]c3ccsc3c2=O)cc1C	none
Cc1ccc2[nH]c(C(=O)N3CCCC(Nc4ccc(F)cc4)C3)cc2c1 (stereo not given)	tim10-1 inh 51 | tim10-1 confirm inactive
Cc1ccc(S(=O)(=O)N2CCN(C(=O)COC(=O)CCOc3ccc(C(C)(C)C)cc3)CC2)cc1	tim10-1 inh 49 (no result: NALP1 yeast inh) | tim10-1 confirm inactive
